From the antibiotic and cytotoxicity screens of Wong et al. (2023)
Among all 39,000 compounds or so, about 3,300 (8.5%) were called active. The list comes from a sample in which actives are over-represented; it also holds similar structures and randomly drawn compounds.

system: HepG2; assay: cytotoxicity call (relative viability < 0.9); conditions: 10 µM

Row | SMILES | cytotoxicity call
1 | C[C@@H]1CN([C@H](C)CO)C(=O)CCCn2nncc2CO[C@H]1CN(C)C(=O)Nc1ccc(C(C)(C)C)cc1 | inactive
2 | O=C(C[C@H]1C[C@H]2c3cc(NS(=O)(=O)c4ccc(F)cc4)ccc3O[C@H]2[C@H](CO)O1)NC1CCCCC1 | inactive
3 | C[C@@H]1CN([C@@H](C)CO)C(=O)c2cc(NC(=O)Nc3ccc(C(F)(F)F)cc3)ccc2O[C@H]1CN(C)S(=O)(=O)c1ccc(Cl)cc1 | active
4 | NC1CCN(C(=O)NC2CCCCC2)CC1 | inactive
5 | C[C@H](CO)N1C[C@H](C)[C@@H](CN(C)C(=O)Cc2ccccc2)OCCCC[C@H](C)Oc2ccc(NS(=O)(=O)c3ccc(F)cc3)cc2C1=O | inactive
6 | Cc1ccc(S(=O)(=O)Nc2ccc3c(c2)C(=O)N([C@@H](C)CO)C[C@@H](C)[C@@H](CN(C)C(=O)Nc2ccc4c(c2)OCO4)OCCCC[C@@H](C)O3)cc1 | inactive
7 | COc1ccc(NC(=O)N(C)C[C@H]2Oc3ccc(NS(C)(=O)=O)cc3CC(=O)N([C@@H](C)CO)C[C@H]2C)cc1 | inactive
8 | NC(=O)OCC(COC(N)=O)c1ccccc1 | inactive
9 | O=C(C[C@@H]1CC[C@@H]2[C@H](COC[C@@H](O)CN2S(=O)(=O)c2ccccc2F)O1)N1CCC(Cc2ccccc2)CC1 | inactive
10 | Cc1noc(C)c1NC(=O)N(C)C[C@@H]1Oc2ccc(NC(=O)Nc3ccc(C(F)(F)F)cc3)cc2CC(=O)N([C@H](C)CO)C[C@H]1C | inactive
11 | COc1cccc(S(=O)(=O)N2C[C@@H](O)COC[C@@H]3O[C@@H](CC(=O)N4CCOCC4)CC[C@H]32)c1 | inactive
12 | COc1ccc(CN(C)C[C@H]2OCCCC[C@H](C)Oc3ccc(NC(=O)Nc4ccc5c(c4)OCO5)cc3C(=O)N([C@@H](C)CO)C[C@H]2C)cc1 | active
13 | CCCCCCCc1c(C)c(O)cc2c1[nH]c1ccccc12 | inactive
14 | CNC(=O)C[C@H]1CC[C@@H]2[C@H](COC[C@@H](O)CN2C(=O)c2ccccn2)O1 | inactive
15 | C[C@@H]1CCCCO[C@@H](CN(C)CC2CCCCC2)[C@H](C)CN([C@@H](C)CO)C(=O)c2cc(NC(=O)Nc3ccc(C(F)(F)F)cc3)ccc2O1 | active
16 | COc1ccc2c3c(n(c2c1)C)[C@H](CO)N(Cc1ccccc1)C[C@]13CCN(CC1)C(=O)Nc1cccc(c1)F | inactive
17 | O=C1O[C@H](c2ccccc2)[C@H](c2ccccc2)N2[C@H]1[C@@H](C(=O)Nc1nc3ccccc3s1)[C@]1(C(=O)Nc3ccc(C#CC4(O)CCCCCC4)cc31)[C@H]2c1ccccc1OCCO | inactive
18 | NC(Cn1ccc(=O)c(O)c1)C(=O)O (centres undefined) | active
19 | C[C@@H]1O[C@@H](OC[C@H]2O[C@@H](Oc3cc(O)c4c(c3)O[C@@H](c3ccc(O)cc3)CC4=O)[C@H](O)[C@@H](O)[C@@H]2O)[C@H](O)[C@H](O)[C@H]1O | inactive
20 | O=C(C[C@H]1CC[C@@H]2[C@H](COC[C@@H](O)CN2C(=O)C2CC2)O1)NCc1ccncc1 | inactive
21 | Cc1noc(C)c1S(=O)(=O)Nc1ccc2c(c1)C(=O)N([C@H](C)CO)C[C@H](C)[C@@H](CN(C)Cc1ccc(C(F)(F)F)cc1)OCCCC[C@H](C)O2 | inactive
22 | CNC(=O)Nc1ccc(-c2nc(N3C[C@H]4CC[C@@H](C3)O4)c3cnn(C4CCC5(CC4)OCCO5)c3n2)cc1 | inactive
23 | COc1ccc(NC(=O)Nc2ccc3c(c2)C(=O)N([C@H](C)CO)C[C@H](C)[C@@H](CN(C)S(=O)(=O)c2ccc(C)cc2)OCCCC[C@H](C)O3)cc1 | inactive

Row | SMILES | cytotoxicity call
24 | COc1ccc(S(=O)(=O)N2C[C@@H](O)COC[C@@H]3O[C@@H](CC(=O)NCc4ccc(Cl)c(Cl)c4)CC[C@H]32)cc1 | active
25 | C[C@H](CO)N1C[C@H](C)[C@@H](CN(C)S(=O)(=O)c2cccs2)Oc2ccc(NS(=O)(=O)c3cccs3)cc2C1=O | inactive
26 | C[C@@H]1CN([C@@H](C)CO)C(=O)c2cc(NC(=O)Nc3cccc4ccccc34)ccc2O[C@@H]1CN(C)Cc1ccccc1 | active
27 | COc1c2occc2c(OC)c2c(=O)cc(C)oc12 | active
28 | C[C@H](CO)N1C[C@H](C)[C@H](CN(C)Cc2ccc(-c3ccccc3)cc2)Oc2ccc(NC(=O)C3CCCCC3)cc2CC1=O | inactive
29 | Cc1noc(C)c1NC(=O)Nc1ccc2c(c1)C(=O)N([C@@H](C)CO)C[C@@H](C)[C@H](CN(C)S(=O)(=O)c1cccs1)OCCCC[C@@H](C)O2 | inactive
30 | CC(C)C[C@@H]1NC(=O)[C@@H](C(C)C)NC(=O)[C@@H]2CCCN2C(=O)[C@@H](CC(=O)O)NC(=O)[C@@H](Cc2c[nH]c3ccccc23)NC1=O | inactive
31 | CC[C@H]1OC(=O)C[C@@H](O)[C@H](C)[C@@H](O[C@@H]2O[C@H](C)[C@@H](O)[C@H](N(C)C)[C@H]2O)[C@@H](CCN2C[C@H](C)C[C@H](C)C2)C[C@@H](C)C(=O)/C=C/C(C)=C/[C@@H]1CO[C@@H]1O[C@H](C)[C@@H](O)[C@@H](OC)[C@H]1OC | inactive
32 | C[C@@H]1CN([C@H](C)CO)C(=O)Cc2cc(NC(=O)Nc3cccc4ccccc34)ccc2O[C@H]1CN(C)Cc1ccc(C(=O)Nc2ccccc2N)cc1 | inactive
33 | C[N+](C)(C)CCCCNC(=O)[C@H]1C[C@H]2C(=O)N[C@@H](CCCC[N+](C)(C)C)C(=O)N2[C@H]1c1cccc(OCCO)c1 | inactive
34 | C[C@@H]1CN([C@H](C)CO)C(=O)c2cc(NC(=O)Nc3ccc(F)cc3)ccc2O[C@@H](C)CCCCO[C@H]1CN(C)Cc1ccc(C(F)(F)F)cc1 | active
35 | O=C(OCc1cccc(O)c1O[C@@H]1O[C@H](CO)[C@@H](O)[C@H](O)[C@H]1O)[C@]1(O)C(=O)[C@@H]2C=C[C@H]1c1c2ccc(O)c1O | inactive
36 | C[C@@H]1CCCCO[C@H](CN(C)C(=O)Nc2ccc3c(c2)OCO3)[C@H](C)CN([C@@H](C)CO)C(=O)c2cc(NS(=O)(=O)c3cccs3)ccc2O1 | inactive
37 | COCCOC(=O)N1C(=O)[C@@]2(c3cc(C#CC4=CCCCC4)ccc31)[C@H](c1ccc(OCCO)cc1)N1[C@H](c3ccccc3)[C@H](c3ccccc3)OC(=O)[C@H]1[C@@H]2C(=O)N1CCN(c2ncccn2)CC1 | inactive
38 | C[C@@H]1CN([C@H](C)CO)S(=O)(=O)c2ccc(C3=CCCCC3)cc2O[C@H]1CN(C)S(=O)(=O)c1cn(C)cn1 | inactive
39 | C[C@@H]1CN([C@H](C)CO)C(=O)c2cc(NC(=O)CCN3CCOCC3)ccc2O[C@@H]1CN(C)Cc1ccc2c(c1)OCO2 | inactive
40 | C[C@H]1CN([C@@H](C)CO)C(=O)Cc2cc(NC(=O)Cc3ccccc3)ccc2O[C@@H]1CN(C)Cc1ccc(Cl)c(Cl)c1 | inactive
41 | COc1ccc(COC[C@@]23Oc4ccccc4[C@@H](NC(=O)N2C(=O)c2ccccc2)[C@H]3CO[Si](C)(C)C(C)(C)C)cc1 | inactive
42 | C[C@H]1CN([C@@H](C)CO)C(=O)c2cc(-c3cccnc3)cnc2O[C@H]1CN(C)Cc1ccc(-c2ccccc2)cc1 | inactive
43 | Cc1ccc(S(=O)(=O)Nc2ccc3c(c2)CC(=O)N([C@@H](C)CO)C[C@H](C)[C@@H](CN(C)S(C)(=O)=O)O3)cc1 | inactive
44 | CC(C)(C)[S@@](=O)N1Cc2cc(C(=O)N3CCCCC3)nc(-c3cccc(-c4cccc(C#N)c4)c3)c2[C@H]1CCO | inactive
45 | C[C@H]1CN([C@@H](C)CO)C(=O)Cc2cc(N(C)C)ccc2O[C@H]1CN(C)S(=O)(=O)c1ccc(Cl)cc1 | active
46 | C[C@H]1CN([C@@H](C)CO)C(=O)Cc2cc(NC(=O)Nc3cc(Cl)cc(Cl)c3)ccc2O[C@H]1CN(C)S(=O)(=O)c1ccc(Oc2ccccc2)cc1 | active

Row | SMILES | cytotoxicity call
47 | CN1CCC[C@H]1CCO | inactive
48 | C[C@@H]1CN([C@@H](C)CO)S(=O)(=O)c2ccc(C#Cc3ccncc3)cc2O[C@@H]1CN(C)C(=O)c1ccncc1 | inactive
49 | C[C@H]1CN([C@@H](C)CO)C(=O)Cc2cc(NS(C)(=O)=O)ccc2O[C@H]1CN(C)C(=O)Nc1ccc(F)cc1 | inactive
50 | Cc1noc(C)c1NC(=O)N(C)C[C@H]1OCCCC[C@H](C)Oc2ccc(NC(=O)CCC(F)(F)F)cc2C(=O)N([C@@H](C)CO)C[C@H]1C | inactive
51 | C[C@@H]1CN([C@@H](C)CO)C(=O)c2cc(NS(=O)(=O)c3ccccc3)ccc2O[C@@H]1CN(C)Cc1ccc(Oc2ccccc2)cc1 | active
52 | COc1ccc(S(=O)(=O)N[C@H]2CC[C@@H](CCNC(=O)CN3CCOCC3)O[C@@H]2CO)cc1 | inactive
53 | COc1ccc(S(=O)(=O)Nc2cccc3c2O[C@H](CN(C)Cc2ccc(Oc4ccccc4)cc2)[C@@H](C)CN([C@H](C)CO)C3=O)cc1 | inactive
54 | CC(C)NC(=O)Nc1ccc2c(c1)CC(=O)N([C@H](C)CO)C[C@@H](C)[C@H](CN(C)S(=O)(=O)c1ccc(F)cc1)O2 | inactive
55 | C[C@H](CO)N1C[C@H](C)[C@@H](CN(C)Cc2ccncc2)OCCCC[C@H](C)Oc2ccc(NC(=O)Nc3ccc(C(F)(F)F)cc3)cc2C1=O | inactive
56 | Cc1cccc(C(=O)O)c1O | inactive
57 | COc1ccc(NC(=O)Nc2ccc3c(c2)C(=O)N([C@@H](C)CO)C[C@H](C)[C@H](CN(C)S(=O)(=O)c2ccc(Cl)cc2)OCCCC[C@@H](C)O3)cc1 | inactive
58 | Cc1noc(C)c1S(=O)(=O)Nc1ccc2c(c1)C(=O)N([C@H](C)CO)C[C@H](C)[C@H](CN(C)S(C)(=O)=O)OCCCC[C@@H](C)O2 | inactive
59 | C[C@@H]1CCCCO[C@H](CN(C)Cc2ccc3c(c2)OCO3)[C@@H](C)CN([C@H](C)CO)C(=O)c2cc(NC(=O)Nc3cccc4ccccc34)ccc2O1 | inactive
60 | Cc1ccc(S(=O)(=O)Nc2ccc3c(c2)C(=O)N([C@@H](C)CO)C[C@H](C)[C@@H](CN(C)C(=O)Cc2ccccc2)OCCCC[C@H](C)O3)cc1 | inactive
61 | C[C@@H]1CCCCO[C@H](CN(C)S(=O)(=O)c2ccc(Cl)cc2)[C@H](C)CN([C@H](C)CO)C(=O)c2cc(NS(=O)(=O)c3ccc(Cl)cc3)ccc2O1 | active
62 | Cc1ccc(S(=O)(=O)Nc2ccc3c(c2)C(=O)N([C@H](C)CO)C[C@H](C)[C@H](CN(C)C(=O)CCC(F)(F)F)OCCCC[C@H](C)O3)cc1 | inactive
63 | C[C@@H]1CN([C@H](C)CO)C(=O)c2cc(NC(=O)Nc3ccc(C(F)(F)F)cc3)ccc2O[C@@H](C)CCCCO[C@H]1CN(C)C(=O)C1CCCCC1 | inactive
64 | C[C@@H]1CN([C@@H](C)CO)S(=O)(=O)c2ccc(C#Cc3ccccc3F)cc2O[C@H]1CN(C)C(=O)Cc1cccnc1 | inactive
65 | COc1ccc(C#Cc2cnc3c(c2)C(=O)N([C@H](C)CO)C[C@H](C)[C@H](CN(C)S(=O)(=O)c2cccc(F)c2)O3)cc1OC | inactive
66 | C[n+]1ccc(CCCO)cc1 | inactive
67 | Cn1ccc2ccc(CN)cc21 | inactive
68 | C[C@H](CO)N1C[C@H](C)[C@H](CN(C)S(=O)(=O)c2ccccc2)OCCCC[C@H](C)Oc2ccc(NC(=O)Nc3cccc4ccccc34)cc2C1=O | inactive
69 | CC(C)NC(=O)N(C)C[C@@H]1OCCCC[C@@H](C)Oc2ccc(NC(=O)Nc3ccc(C(F)(F)F)cc3)cc2C(=O)N([C@H](C)CO)C[C@@H]1C | inactive
